Data on 85 compounds can be found in PubChem BioAssay AID602399 (Sanford-Burnham Center for Chemical Genomics, 2012).

Structures are written as SMILES. Hit rate of the full screen: of about 360,000 compounds, about 2,800 (0.78%) were called active. For the sample, actives were picked, then their nearest neighbours and some compounds at random. A number with no mark means an inactive call. Rule as the data show it: active = inhibition above about 26%; inactive = the rest.

In this assay the test system is Nicotinate-nucleotide adenylyltransferase NadD (Staphylococcus aureus N315). Put plainly: S. aureus NadD enzyme activity blockers – biochemical, colorimetric, uHTS, primary screen (AID 602399). As to conditions: purified NadD enzyme, colorimetric absorbance read-out; at 20 µM; stronger effect = higher value.
Turning to `COc1ccc2c3c1O[C@H]1C[C@@H](O)C=C[C@@]31CCN(C)C2`, the inhibition is -4.23%.

On to `CCOC(=O)C1=C(C)Nc2sc(C(=O)c3ccc(Br)cc3)c(N)c2C1c1ccc(C(=O)OC)cc1` (stereo not given), for which the inhibition was 33.6% (active). Then `CCCN(c1ccc(C(C)C)cc1)S(=O)(=O)c1c(C)[nH]c(=O)[nH]c1=O`, with 6.85%; and `C/C(=N\NC(=O)CSc1nc2ccccc2c(=O)n1-c1ccccc1C)c1cccs1`, with 2.02%.

`Cc1ccc(NC2CCCN(C(=O)CCC3(C)CC3)C2)cc1C` (stereo not given): the inhibition is -4.9%. Turning to `COc1ccc(C(=O)Nc2cccc(/C=C(/CCC(=O)O)c3nc4ccccc4s3)c2)cc1`, the inhibition is 35.2% (active).

As for `O=Nc1c(O)cc(O)c2ccccc12`, the inhibition was -0.774%. Consider `Cc1ccc(C(=O)N2CCCC(c3ccccc3)=N2)cc1`, for which the inhibition is -4.43%. The same measure for `Nc1nc2c(ncn2[C@@H]2O[C@H](CNS(=O)(=O)N3CCc4ccccc4C3)[C@@H](O)[C@H]2O)c(=O)[nH]1`: 1.88%; for `O=C1CCCN2N=C(SCC(=O)Nc3ccc(Br)cc3)SC2=N1`: 0%; for `O=C1CCC(C(=O)N2CCN(c3ccccc3Cl)CC2)CN1CC1CCCCC1` (stereo not given): 5.68%.

Turning to `Cc1cc(C=O)c(C)n1-c1ccc(NC2CCCCC2)c([N+](=O)[O-])c1`, the inhibition is 0.0872%. Then `CC(=O)Nc1cc(-c2ccc(N3CCN(C)CC3)cc2)cn2c(-c3ccc(F)cc3)cnc12`, with 0.533%; and `O=C(COc1ccc([N+](=O)[O-])cc1)Nc1cccc(C(=O)Nc2ccccc2C(=O)O)c1`, with -2.45%; and `O=[N+]([O-])c1ccccc1/C=N/n1c(COc2ccccc2)n[nH]c1=S`, with 4.33%. Then `COc1cccc(-c2nn(-c3ccccc3)cc2/C=C(\C#N)C(=O)NCCCn2ccnc2)c1`, with 29.3% (active); and `O=C(c1ccc(C(F)(F)F)cc1)N1CCC(=O)N([C@H](COCc2ccccc2)Cc2ccccc2)CC1`, with -5.31%; and `COc1ccc(C(=O)c2c(C)c(CCC#N)n3ccccc23)c(OC)c1`, with -8.39%. Then `Cc1nc(N2CCC(C)CC2)c2c(C)c(C(=O)Nc3cc(F)ccc3C)sc2n1`, with 7.17%; and `O=C(NCCCn1ccnc1)/C(=C\c1ccccc1F)NC(=O)c1ccccc1`, with -0.605%; and `CCC1CCc2c(sc(NC(C)=O)c2C#N)C1` (stereo not given), with 1.07%. As to `CCCc1cc(=O)[nH]c(SCC(=O)Nc2sc3c(c2C#N)CCCC3)n1`, the inhibition is 0.874%.

As to `Cc1nn(-c2ccc(F)cc2)c(Cl)c1/C=C(/CCC(=O)O)c1nc2ccccc2s1`, the inhibition was 6.39%. Then `CCc1ccc(C(=O)OCC(=O)NCC(F)(F)F)cc1`, with -0.578%.

Take `O=C(NCCCCc1ccccc1)C1CC(c2ccc([N+](=O)[O-])cc2)=NO1` (stereo not given): the inhibition is -8.64%.

For the compound `O=C(NCC(O)c1nc2ccccc2[nH]1)c1ccc(Br)cc1` (stereo not given), the inhibition is -3.28%. Then `C=C(C)CNC(=S)N/N=C/c1ccccc1OCC(=O)O`, with 11.3%; and `Cc1ccc(Cl)c(NC(=O)CN(C)CC(=O)Nc2ccc(F)c(F)c2F)c1Cl`, with 2.14%. Then `CC(=O)Nc1ccc(SCC(=O)Nc2ccccc2Oc2ccccc2)cc1`, with -2.74%; and `O=C(CSc1nnc(-c2cccnc2)n1Cc1ccco1)c1ccc(Cl)c(Cl)c1`, with 30.6% (active); and `CC(=O)N(c1ccc2oc(=O)sc2c1)S(=O)(=O)c1ccc(C)cc1`, with -4.06%. The same measure for `Cc1c(CCC(=O)N[C@@H](CC(C)C)C(=O)O)c(=O)oc2c(C)c3oc4c(c3cc12)CCCC4`: -0.714%; for `Cc1noc(C)c1COC(=O)c1cc2ccccc2cc1O`: -3.66%; for `CCOc1cc(/C=N/NC(=O)c2c(C)nc3ccc(Cl)cn23)ccc1O`: -0.152%.

As for `C=CCN1C(=O)C(Cc2ccc(OCC)cc2)SC1=Nc1ccc(C(=O)O)cc1` (stereo not given), the inhibition is -1.51%. The same measure for `Cc1nn(-c2ccccc2)c(C)c1/C=N/NC(=O)CSc1nc2ccccc2c(=O)n1-c1ccccc1`: 30.2% (active). Then `Cc1cccc(N2CCN(C(=O)/C=C/c3ccco3)CC2)c1C`, with -1.19%. Then `CCn1c(SCC(=O)Nc2ccc(S(=O)(=O)Nc3onc(C)c3C)cc2)nnc1-c1ccccc1`, with 7.88%; and `C=CCc1cccc2cc(C(=O)N3CCN(C(=O)OCC)CC3)c(=O)oc12`, with -4.59%; and `O=C(Cc1csc(Nc2nc(=S)[nH]c3ccccc23)n1)NCCCN1CCN(c2cccc(Cl)c2)CC1`, with 43.9% (active). Take `C=CC1=C(C(=O)O)N2C(=O)[C@@H](NC(=O)/C(=N/OCC(=O)O)c3csc(N)n3)[C@H]2SC1`: the inhibition was 94.8% (active). The same measure for `Cc1cc(C)c(OCC(=O)N(Cc2cccs2)C2CCS(=O)(=O)C2)c(C)c1` (stereo not given): -1.96%; for `CN(Cc1nc2ccc(F)cc2[nH]1)Cc1nc(CC2CC2)no1`: -3.27%. Then `C[C@H]([C@@H](O)[C@@H](O)[C@@H](C)C(C)(C)C)[C@H]1CC[C@H]2C3CC[C@H]4C[C@H](OS(=O)(=O)O)[C@@H](OS(=O)(=O)O)C[C@]4(C)[C@H]3CC[C@]12C` (stereo not given in full), with 11.9%. With `COc1ccc([N+](=O)[O-])cc1NCC(=O)c1ccc(C)cc1`, the inhibition was 7.38%.

As to `O=S(=O)(c1ccc(Cl)cc1)N1CCCN(c2ccc(C(F)(F)F)cn2)CC1`, the inhibition was -6.85%. The same measure for `Cc1ccc(NS(=O)(=O)c2cc3c(cc2Br)NC(=O)CO3)cc1C`: -3.42%; for `Cc1ccc(NS(=O)(=O)c2ccc(N/N=C/c3ccccc3OCC(=O)O)c([N+](=O)[O-])c2)c(C)c1`: 37.4% (active); for `CSCC[C@H](NC(=O)NCCc1ccc(F)cc1)C(=O)O`: -3.24%. Then `CN(CC(=O)NCc1ccc2c(c1)OCO2)CC(=O)Nc1ccc(F)c(F)c1F`, with -3.42%. Then `CC/C(=N\NC(=O)c1ccccc1Cl)c1ccc(Br)s1`, with -6.6%; and `CC1CCN(C(=O)Cn2cc(C(=O)c3ccco3)c3ccccc32)CC1`, with 3.46%; and `NNc1cccc(C=Cc2ccccc2)cc1=O`, with 33.2% (active). As for `CC(=O)C1=C(C)NC(C)=C(C(C)=O)C1c1cn(-c2ccccc2)nc1-c1cccs1`, the inhibition was 11.6%. Then `CCn1cc(C(=O)NC2CCCCCC2)c(=O)c2cc(S(=O)(=O)N3CCCCC3)ccc21`, with -1.8%; and `Cc1cc(-c2n[nH]c(=S)n2/N=C/C(Br)=C/c2ccccc2)n[nH]1`, with 17.3%; and `CC(C)(C)C1C/C(=C/c2ccco2)C(=O)/C(=C/c2ccco2)C1` (stereo not given), with 41.6% (active). For `CCOc1ccc(CCN2C(=S)N([C@@H](CC(C)C)CN3CCC[C@@H]3CN3C(=S)NC[C@@H]3Cc3ccc(O)cc3)C[C@@H]2CC(C)C)cc1`, the inhibition is 26.6%. The same measure for `Cc1c(Cl)c([N+](=O)[O-])nn1Cc1ccc(C(=O)N/N=C\c2cc(Cl)ccc2O)o1`: 35.1% (active); for `O=C1/C(=C/c2ccc(F)cc2)SC(=S)N1NS(=O)(=O)c1ccccc1`: 5.39%.

As for `O=Cc1cn(-c2ccccc2)nc1-c1ccccn1`, the inhibition is -0.605%. Then `Cc1nc(N2CCN(c3ccccn3)CC2)c2c(C)c(C(=O)Nc3ccc(F)c(Cl)c3)sc2n1`, with 29.5% (active).

Regarding `COc1ccccc1OCCOc1ccc(/C=C2\C(=N)N3N=C(C)SC3=NC2=O)cc1`, the inhibition was 29% (active). The same measure for `COc1ccc(-c2ccc(CN3C(C(C)C)C(=O)N(Cc4cn(CC5CCCCC5)nn4)CCS3(=O)=O)cc2)cn1` (stereo not given): 4.8%; for `CCOC(=O)C1=CCC(c2ccc(F)cc2)N(S(=O)(=O)c2ccc(C)cc2)C1` (stereo not given): -6.49%; for `CC(C)CC1C(=O)N(Cc2cn(Cc3ccco3)nn2)CCS(=O)(=O)N1Cc1ccc(-c2ccc(Cl)c(Cl)c2)cc1` (stereo not given): 35% (active). Then `CCOC(=O)C(Sc1ncc(C#N)c(N)n1)C(C)C` (stereo not given), with 2.12%; and `CCCCCCCC1(C)NC(=O)N(CC(=O)Nc2cc(C)on2)C1=O` (stereo not given), with -7.34%; and `CNC(=O)c1ccc(CN(C)C(=O)c2cc(C3CC3)nc3c2cnn3C(C)C)cc1`, with 2.58%.

Take `CN(CCC1CCOCC1)Cc1cn[nH]c1-c1ccc(-c2ccccc2)cc1`: the inhibition is -6.91%.

Regarding `O=C(c1ccccc1)N1CCN(C(=O)c2cc3nc(-c4ccccc4)cc(C(F)(F)F)n3n2)CC1`, the inhibition was 2.29%. Then `Cc1ccc(S(=O)(=O)N(C)C)cc1NC(=O)C1Cc2ccccc2CN1C(=O)c1ccco1` (stereo not given), with 2.17%; and `Cc1ccc(Cl)cc1NC(=O)C1CCN(S(C)(=O)=O)CC1`, with -1.83%; and `CC(=O)C1=C(C)NC2=C(C(=O)CC(C)(C)C2)C1C` (stereo not given), with -0.177%. As for `Oc1oc(-c2ccccc2Br)nc1/C=N/c1ccccn1`, the inhibition is -8.02%. The same measure for `O=C(CCN1CCCCC1)N=Nc1c(O)[nH]c2ccccc12`: -5.32%; for `COc1cccc(CNC(C)C(=O)Nc2ccc(S(=O)(=O)N3CCCC3)cc2)c1` (stereo not given): 0.261%. With `CC(C)CN1CCNC(=O)C1CC(=O)N(C)CC1CCOCC1` (stereo not given), the inhibition is -2.31%. As for `CCOc1ccc2nc(NCCNC(=O)C(C)(C)C)c(C)cc2c1`, the inhibition is -13.1%. As to `COc1ccc(Cl)cc1C(=O)NNC(=S)NC(=O)/C=C/c1ccco1`, the inhibition is 41.2% (active). Regarding `CCOC(=O)N1CCN(S(=O)(=O)c2cc3c(cc2C)NC(=O)CO3)CC1`, the inhibition is 6.26%.

For `O=C(N/N=C/c1ccccn1)c1cccc(NC(=O)c2ccc(Cl)cc2)c1`, the inhibition was 6.47%. Then `CCOc1ccc2nc(/N=C/c3nc(-c4ccccc4)oc3O)sc2c1`, with 37% (active); and `CC(CCN1CCN=C1N(C)C)c1ccccc1` (stereo not given), with -0.906%. The same measure for `COC(=O)/C=C\C(=O)Nc1cccc([N+](=O)[O-])c1`: 7.18%.
